In PubChem BioAssay (NCI):
Compounds without any hit were thinned out: in the full panel of roughly 79,000, 15% have a hit. Active and inactive are the calls of the source. Cut-off read from the data, not from the text of the source: active = growth inhibition above about 70%; inactive = the rest.

Experiments:
[1] = NCI Yeast Anticancer Drug Screen. Data for the rad50 strain (AID 155);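 note: 0% = growth of vehicle-only cultures of the same strain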; details: S. cerevisiae rad50 strain growth inhibition, hits give high values; at 50.0 µM unless noted
How it was run: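 Cells are treated with compound, grown, and their growth is then scored against vehicle-only cultures of the same repair-deficient yeast strain.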

[2] = NCI Yeast Anticancer Drug Screen. Data for the mec2-1 strain (AID 157); details: S. cerevisiae mec2-1 strain, hits give high values; at 50.0 µM unless noted
How it was run: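 Compounds were applied to mec2-1 yeast cells. Their growth was then compared with that of vehicle-treated cultures to give growth inhibition.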

[3] = NCI Yeast Anticancer Drug Screen. Data for the sgs1 mgt1 strain (AID 161);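 note: 0% = growth of cultures given vehicle only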; details: S. cerevisiae sgs1 mgt1 strain, hits give high values; at 50.0 µM unless noted
How it was run: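 This yeast growth screen uses a strain with defined DNA-repair lesions; compound-treated growth is compared with vehicle-treated growth.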

[4] = NCI Yeast Anticancer Drug Screen. Data for the cln2 rad14 strain (AID 165);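 note: 0% = growth equal to vehicle treated cultures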; details: S. cerevisiae cln2 rad14 strain, hits give high values; at 50.0 µM unless noted
How it was run: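 Strain: cln2 rad14 yeast, altered in cell cycle control and DNA damage repair. Read-out: growth inhibition vs vehicle.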

[5] = NCI Yeast Anticancer Drug Screen. Data for the bub3 strain (AID 167); details: S. cerevisiae bub3 mutant strain, hits give high values; at 50.0 µM unless noted
How it was run: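 Part of a panel of yeast mutants defective in DNA damage repair or cell cycle regulation. Each strain is grown with compound, and inhibition is calculated relative to solvent-treated cultures.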

[6] = NCI Yeast Anticancer Drug Screen. Data for the mlh1 rad18 strain (AID 175); details: S. cerevisiae mlh1 rad18 strain growth inhibition, hits give high values; at 50.0 µM unless noted
How it was run: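 A repair-deficient yeast strain is exposed to test compound, and growth is scored relative to vehicle-treated controls.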

Measured: growth inhibition

NC(CSS(=O)(=O)O)=NCCCOCc1ccccc1
inactive: [1] 15.4% | [2] 7% | [3] 12.3% | [4] 10% | [5] 18.6% | [6] -7.2%

CN(CCNC(=O)C1CCCCC1C(=O)O)c1ccccc1 (stereo not drawn)
inactive: [1] 5% | [2] 22.3% | [3] 1% | [4] 0.15% | [5] 13.6% | [6] -10.2%

N#CSC(C(=O)c1ccccc1)c1ccccc1 (stereo not drawn)
inactive: [2] 60.6%
active: [1] 94.2% | [3] 91.2% | [4] 89% | [5] 95.2% | [6] 91.3%
